Screening data: PubChem, National Center for Advancing Translational Sciences (NCATS)
This excerpt belongs to a sample that is enriched for hits.
Pf Dd2 growth: Plasmodium falciparum Dd2 growth inhibition; hit rate 4.3% among 120,000; Potency, µM (doses to about 28.9 µM), usual class: inhibitors; P. falciparum Dd2 growth, SYBR Green, 72 h; AID 1347417; active = well fitted inhibition curve with a large enough effect; note: nearly all actives have a fitted effect of over 65% in size
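Readout: SYBR Green fluorescence, 485 nm excitation, 535 nm emission, after ~16 h lysis at 37C. Before that, Dd2-infected red cells (2.5% hematocrit) grew 72 h with compound, 29 uM top final concentration.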
Numbers stand for hits; 0 = inactive; [ ] = dose if it differs, or a comment.

SMILES	Pf Dd2 growth
CCN(C(=O)Cn1c(SCC(=O)NCc2ccccc2)nc2ccccc21)c1cccc(C)c1	0
CN(C)S(=O)(=O)N1CCC(N2C(=O)C3(CCCCC3)C2c2ccncc2)CC1 (configuration not stated)	0
Cc1nc(-c2ccco2)cc([C@H]2CN3CC[C@H]2C[C@@H]3CNCc2ccccc2)n1	1.12µM
Cn1ncc(N2CCOC(CCNC(=O)c3cccnn3)C2)cc1=O (configuration not stated)	0
CCCCN(C)C(=O)CSc1nc2ccccc2nc1Cc1ccc(C)cc1	0
COc1ccccc1-c1nn2c(=O)cc(CN3CCN(S(=O)(=O)c4ccc(C)cc4)CC3)nc2s1	0
CN(C)Cc1nnc(C2CCCN(C(=O)c3ccn4nnnc4c3)C2)n1C (configuration not stated)	0
COc1ccc(-c2onc(C)c2C(=O)NCCCCc2ccccc2)cc1	0
CCCS(=O)(=O)c1nc(S(=O)(=O)c2ccc(C)cc2)c(NCC(C)C)s1	8.9µM
CCN(CC)C(=O)[C@@H]1C[C@@H](NC(=O)c2ncn[nH]2)CN1Cc1cnc[nH]1	0
O=C(NCCCn1nccc1C1CC1)C1NCCc2[nH]cnc21 (configuration not stated)	0
CCCN(Cc1cccs1)C(=O)Nc1cc(OC)ccc1OC	0
COc1ccc(CCNC(=O)Cn2c(C)cc3nc4n(c(=O)c32)CCCCC4)cc1OC	0
CC(C)NC(=O)C(C)[C@@H]1CC[C@@]2(C)CC[C@H](NC(=O)CC(C)(C)C)[C@@H](C)[C@@H]2[C@H]1O (some centres not stated)	6.3µM
CC(C)CN[C@H]1[C@H](O)[C@@H](N2CCC(Cc3ccccc3)CC2)[C@@H]2OC[C@H]1O2	3.98µM
Cc1ccc(CNC(=O)CCCn2c(=O)c3ccccc3n(CC(=O)C(C)(C)C)c2=O)cc1	0
CNC(=O)[C@@H]1C[C@@H](O)CN1C1CCN(C(=O)COc2ccccc2)CC1	0
CN(Cc1ccccc1)Cc1cn(C[C@H]2CC3CCN2C[C@@H]3C(=O)NCc2ccc(F)cc2)nn1 (some centres not stated)	10µM
Cc1nnc(-c2cc(-c3cccc(F)c3)ccn2)n1CCc1ccccc1	0
O=C(Cc1ccccc1)NC[C@H]1O[C@H](Cc2cc(CN3CCNCC3)on2)CC[C@@H]1O	0
COCC(=O)N1CCC(C(=O)NC(C)c2ccc3c(c2)OCCCO3)CC1 (configuration not stated)	0
CCCN(Cc1nccn1C)C(=O)c1cccc(C2CCNC2)c1 (configuration not stated)	0
CCn1nccc1C(=O)N1CCC(O)(c2ccccc2)[C@H](N(C)C)C1 (some centres not stated)	0[5.79 µM]
O=[S+]1([O-])NCC2(CCN(CC3CCCC3)C2)Oc2ncccc21 (configuration not stated)	13µM
CC(C)OC(C)C(=O)N1CCC(n2nccc2NC(=O)c2ccccc2)CC1 (configuration not stated)	0
SMILES	Pf Dd2 growth
Cc1cccc(CN2CCC(N3CCCC(C(=O)NC4CC4)C3)CC2)c1 (configuration not stated)	0
COCCNc1sc(S(=O)(=O)c2ccc(C)cc2)nc1S(=O)(=O)c1ccc(C)cc1	0
COCCn1c(CNC(=O)c2cccc(N(C)C)c2)nc2cccnc21	0
CC1(COc2ccc3[nH]ccc3c2)COc2ccc(C(=O)NCc3ccco3)cc2N1 (configuration not stated)	0
O=C(C1CCCC1)N1CC2(CCCN(Cc3ccc(Cl)cc3)C2)Cc2ccccc21 (configuration not stated)	12.6µM
COc1ccc(CCC(=O)N2CCCN(C)c3ccccc32)cc1	0
COc1cc(C2c3c(-c4ccccc4O)n[nH]c3C(=O)N2Cc2ccncc2)ccc1O (configuration not stated)	0
Cc1cccc2c(C3CCN(S(=O)(=O)c4cc(F)c(F)cc4Cl)CC3)c[nH]c12	0
Cc1ccc(S(=O)(=O)c2cn(C)c3cc(N4CCN(c5ccccc5)CC4)c(F)cc3c2=O)cc1	0
Cc1ccc(-c2nn3c(=O)cc(CN4CCN(C(=O)COc5ccc(C)c(C)c5)CC4)nc3s2)cc1	0
CCOc1ccc(NC(=O)Cn2c(N3CCN(c4ccccc4)CC3)nc(C)cc2=O)cc1	0
COc1ccccc1N1CCN(C(=O)c2c(OC)cc(=O)n3c2CCCC3)CC1	0
COc1ccc(-c2cn3c(n2)sc2cc(C(=O)NC4CCCCCC4)ccc23)cc1	0
Cn1cc(-c2ccnc(N3CCOCC3)c2)c2nc(COc3ccc(Cl)cc3)cn2c1=O	0
COc1ccc(Cl)cc1NC(=O)CCC1CCCN(C(=O)c2ccoc2C)C1 (configuration not stated)	4µM
CCOC(=O)CCNC(=O)N1CCC(N2C(=O)C3(CCCC3)C2c2scnc2C)CC1 (configuration not stated)	0
CCN1CCN(C(=O)C2CCCN(C(=O)c3ccccc3)CCC(=O)NCC2)CC1 (configuration not stated)	0
Cc1cnc(C(=O)N[C@@H]2CCC[C@@H]2C(=O)NC2CCCC2)cn1	0
COc1cc2c(cc1OCc1ccc(Cl)cc1)N(Cc1ccccc1)CC21CCN(C(C)=O)CC1	0
O=C(Nc1ccc(-c2nnc3n2CCCC3)cc1)Nc1ccccc1F	0
O=C(CC(F)(F)F)N1CCC(N2C(=O)C3(CCCC3)C2c2ccccc2)CC1 (configuration not stated)	6.31µM
